# The whole screen tested about 310,000 compounds, of which about 14,000 (4.5%) showed an effect of 50% or more. Effects have a minus sign here. Only a selection was taken, and strong results are over-represented in it overall.
# Molecular target: human ether-à-go-go-related gene (hERG) potassium channel (human, UniProt Q12809)
# Experiment: primary screen, population patch clamp on CHO cells stably expressing hERG; higher = less effect of the substance
# 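Also: peak tail current of the secondary pulse compared with the same well before compound.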
# Chain of human ether-à-go-go-related gene (hERG) potassium channel (Q12809 whole entry, looked up): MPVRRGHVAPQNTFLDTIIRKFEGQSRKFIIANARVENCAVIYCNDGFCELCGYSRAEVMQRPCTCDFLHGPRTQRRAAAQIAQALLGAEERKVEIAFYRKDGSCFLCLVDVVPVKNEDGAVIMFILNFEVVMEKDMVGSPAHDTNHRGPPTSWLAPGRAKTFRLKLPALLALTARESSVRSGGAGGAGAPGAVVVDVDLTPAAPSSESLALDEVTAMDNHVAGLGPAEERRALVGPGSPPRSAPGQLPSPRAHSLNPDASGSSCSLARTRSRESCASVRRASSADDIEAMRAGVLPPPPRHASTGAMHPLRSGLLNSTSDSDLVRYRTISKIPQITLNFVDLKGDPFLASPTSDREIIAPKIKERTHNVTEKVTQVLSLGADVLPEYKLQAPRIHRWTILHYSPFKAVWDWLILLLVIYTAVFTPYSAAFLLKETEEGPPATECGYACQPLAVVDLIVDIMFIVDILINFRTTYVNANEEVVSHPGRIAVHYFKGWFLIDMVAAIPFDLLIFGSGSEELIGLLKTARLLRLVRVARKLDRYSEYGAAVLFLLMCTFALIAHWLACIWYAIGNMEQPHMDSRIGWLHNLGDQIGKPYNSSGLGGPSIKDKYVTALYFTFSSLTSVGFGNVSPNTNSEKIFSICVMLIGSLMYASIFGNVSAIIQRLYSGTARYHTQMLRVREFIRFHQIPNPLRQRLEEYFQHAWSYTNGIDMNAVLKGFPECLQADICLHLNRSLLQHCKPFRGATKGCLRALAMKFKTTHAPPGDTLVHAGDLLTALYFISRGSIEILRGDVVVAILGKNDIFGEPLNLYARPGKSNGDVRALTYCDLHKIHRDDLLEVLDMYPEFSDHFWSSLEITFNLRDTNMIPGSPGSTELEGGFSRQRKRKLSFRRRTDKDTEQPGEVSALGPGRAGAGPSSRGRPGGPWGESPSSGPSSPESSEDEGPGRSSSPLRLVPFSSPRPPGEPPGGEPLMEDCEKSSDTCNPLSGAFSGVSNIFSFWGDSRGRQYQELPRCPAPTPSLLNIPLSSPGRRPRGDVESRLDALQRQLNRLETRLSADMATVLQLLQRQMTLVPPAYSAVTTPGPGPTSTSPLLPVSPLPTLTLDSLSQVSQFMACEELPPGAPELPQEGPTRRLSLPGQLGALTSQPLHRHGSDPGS
row,Structure (SMILES),"hERG current change (%, negative = inhibition) at 10uM [%]"
1,O=C(CNC(=O)c1ccc2c(c1)OCO2)N/N=C/c1cc(Br)ccc1O,20.1
2,CCOC(=O)C1(Cc2cccc(Cl)c2)CCCN(C(=O)c2cc(C)on2)C1 (stereo not shown),-9.8
3,COc1ccc(NC(=O)c2ccc(Cl)nc2)cc1S(=O)(=O)N1CCOCC1,-10.5
4,OC1(c2ccccc2)CN(c2ccccc2)C2=[N+]1CCS2.[Br-] (stereo not shown),-28.1
5,COc1ccc(NC(=O)N2CCC(n3nnc4cc(C)ccc43)CC2)cc1,-11.3
6,COc1cccc(CNC(=O)CSc2nc3ccc(C)cc3[nH]2)c1,6.22
7,O=C(c1ccc([N+](=O)[O-])cc1)N1CCN(C(=O)C2CCCCC2)CC1,-28.5
8,COC(=O)COc1cccc(/C=N/NC(=O)CCSc2ccccc2)c1,-15.7
9,CCn1c(SCC(=O)Nc2ccc(C)cc2)nnc1-c1ccccn1,-59.1
10,CC(=O)N1CCCN(Cc2cn(-c3ccc(C)cc3)nc2-c2cccc(C)c2)CC1,-43
11,CC1CCN(c2ccccc2NC(=O)c2ccc([N+](=O)[O-])o2)CC1,25
12,Nc1c2c(nc3ccn(Cc4ccccc4)c(=O)c13)CCC2,-66
13,O=C(NCc1ccccc1Cl)C1CCN(S(=O)(=O)N2CCCCC2)CC1,1.33
14,COc1ccc(CN(C)CC(O)COc2ccc(C(=O)c3ccccc3)cc2)c(OC)c1OC (stereo not shown),-63.7
15,Cc1ccc(-c2nnc(N3CCCCC3)c3ccccc23)cc1,-11.2
16,Cc1cccc(NC(=S)N2CCCC2)c1,11.1
17,N#Cc1ccc(N2CCNCC2)c(F)c1,-69
18,COc1ccc(S(=O)(=O)NCC2CCCN(CC(C)(C)C)C2)cc1 (stereo not shown),14.9
19,Cc1ccc(S(=O)(=O)N2CCCCC2)cc1NC(=O)Cn1ccsc1=N.Cl,-33.7
20,CCn1nc(C)c(CN2CCc3c([nH]c4ccccc34)C2C(C)(C)C)c1C (stereo not shown),-3.17
21,C=CCn1c(SCC(=O)Nc2ccc(OC)cc2)nnc1-c1cnccn1,-23.1
22,Cc1ccc(CNC(=O)CCC2CCCN(C(=O)c3ccc4c(c3)OCO4)C2)o1 (stereo not shown),-20.5
23,CN(CC(=O)NCC(=O)Nc1ccc(F)cc1)C1CCS(=O)(=O)C1 (stereo not shown),13.3
24,CC(=O)C[C@H]1c2ccccc2S(=O)(=O)N1c1ccccc1,23

row,Structure (SMILES),"hERG current change (%, negative = inhibition) at 10uM [%]"
1,COc1ccc(NC(=O)CN(C)C(=O)C(C)Sc2ccccc2)cc1 (stereo not shown),5.43
2,CCOC(=O)C1(CCOc2ccccc2)CCN(Cc2cc(OC)ccc2OC)CC1,-73.2
3,CC(=O)NCCn1c(SCC(=O)c2ccccc2)nc2ccccc2c1=O,-29.9
4,COC(=O)Cc1csc(Nc2ccc(Cl)cc2)n1,7.01
5,COc1ccc(/C(O)=C2/C(=O)C(=O)N(CC3CCCO3)C2c2ccc(OC)c(OC)c2)cc1 (stereo not shown),1.45
6,COc1ccc2[nH]c(C)c(CCNCc3cn(C)c4ccccc34)c2c1.O=C(O)C(=O)O,-27.8
7,Cc1ccc(NC(=O)Cn2ccsc2=N)cc1S(=O)(=O)N(C)C.Cl,-13.4
8,CCOc1cc(NC(=O)c2ccccn2)c(OCC)cc1NC(=O)c1ccc(C)cc1,-13.7
9,CCOc1ccc(CCNC(=O)COC(=O)c2ccc(C)c([N+](=O)[O-])c2)cc1OCC,-7.57
10,COc1ccc(OC)c(NC(=O)c2ccccc2NC(=O)c2ccco2)c1,-75.6
11,Cc1cc(Nc2cccc(F)c2)n2nc(C)nc2n1,-12.1
12,c1cn(-c2ccc(-c3ccnc4ncnn34)cc2)cn1,-27.2
13,COc1ccc(CCNCC(O)COc2ccc(OC)cc2C(C)(C)C)cc1 (stereo not shown),-38.8
14,CCN(CCC(=O)Nc1ccc(Br)c(C)c1)Cc1ccccc1.Cl,-36.8
15,CC(=O)NN1C(=O)/C(=C2/Sc3ccc(Cl)cc3N2C)SC1=S,10.6
16,CCN(C(=O)CSc1nc2ccccc2c(=O)n1-c1ccc(C)cc1)C1CCS(=O)(=O)C1 (stereo not shown),-11.6
17,CC(C)(C)C(=O)CN1C(=O)NC2(CCCc3ccccc32)C1=O (stereo not shown),14
18,Cc1ccc(CS(=O)Cc2ccc(C(=O)NC3CCC(C)CC3)o2)cc1 (stereo not shown),-51
19,CCn1ncc(S(=O)(=O)N2CCN(c3cccc(OC)c3)CC2)c1C,5.68
20,Cc1ccc(NC(=O)OCCNC(=O)c2ccncc2)cc1,8.86
21,CCNC(=O)O/N=C(\C)c1sc(-c2ccc(Cl)cc2)nc1C,-23.9
22,CCCn1c(N)c(C(c2ccc(C(=O)OC)cc2)N2CCN(c3ccccc3)CC2)c(=O)[nH]c1=O (stereo not shown),-9.93
23,COc1ccc(OC)c(CN2CCC(C(=O)N3CCN(c4ccccc4F)CC3)CC2)c1.O=C(O)C(=O)O,-65.3
24,CC1(C)CC(=O)C(C=NCCN2CCN(C(=S)Nc3cccc(Cl)c3)CC2)=C(O)C1,-66.3

row,Structure (SMILES),"hERG current change (%, negative = inhibition) at 10uM [%]"
1,Cc1[nH]c2ccccc2c1C(=O)CN1CC(C)CC(C)C1 (stereo not shown),0.738
2,CN(CCc1ccccn1)Cc1ccc(Cl)cc1Cl,-64.3
3,CN(Cc1ccccc1NCC(=O)Nc1ccccc1C#N)C1CCCCC1,-33
4,Cc1c(NP(=O)(C(C)(C)C)C(C)(C)C)c(=O)n(-c2ccccc2)n1C,26.4
5,COc1ccc(N2CCN(S(=O)(=O)c3ccc4c(c3)CCCC4)CC2)c([N+](=O)[O-])c1,6.51
6,COCCn1c(=NC(=O)CSCC(=O)N2CCOCC2)sc2cc(C)ccc21,-14.8
7,COc1cc(/C=N/NC(=O)Cc2ccccc2)cc([N+](=O)[O-])c1O,10
8,CCCCOC(=O)NS(=O)(=O)c1sc(CC(C)C)cc1-c1ccc(Cn2c(CC)nc3c(C)cc(C)nc32)cc1,5.9
9,Cc1c(CC(=O)NCCCO)c(=O)oc2cc3c(cc12)CCC(C)(C)O3,17.6
10,Nc1c(C(=O)NCc2ccc3c(c2)OCO3)c2nc3ccccc3nc2n1CCCN1CCOCC1,1.46
11,CCOC(=O)C1(Cc2cccc(OC)c2)CCN(Cc2cccnc2)CC1,-16.4
12,Cc1ccc(/C=C2\SC(=S)N(c3cccnc3)C2=O)cc1,18.9
13,CCOc1ccc(CN2CCNC(=O)C2CC(=O)O)cc1 (stereo not shown),11.1
14,COc1ccc(Cc2nc(C(=O)Nc3ccc(Cl)cc3)cs2)cc1,-42.8
15,O=C(Nc1nnc(COc2ccc(Cl)cc2)s1)c1cccs1,-6.91
16,OCC1(Cc2ccccc2F)CCCN(CC2CCCCC2)C1 (stereo not shown),-37.7
17,CCNC(=O)c1sc2cc(C)ccc2c1Cl,-3.25
18,Cl.Nn1cnnc1N/N=C/c1ccc(Cl)c([N+](=O)[O-])c1,-26.6
19,CC(=O)[C@@H]1[C@@H](C)N(Cc2ccccc2)C(=O)N[C@H]1c1ccccc1,10.4
20,Cc1cc(C)n(-c2nc(NCCN(C)C)c3c4c(sc3n2)COC(C)(C)C4)n1,-32.7
21,CN(C)CCN(C(=O)CCc1ccccc1)c1nc2c(F)cc(F)cc2s1.Cl,-33.4
22,O=CN1CCCN(Cc2nc(-c3cccc(Cl)c3)no2)CC1,-13.3
23,CN1/C(=C\C=C\C2=[N+](C)c3ccc4ccccc4c3C2(C)C)C(C)(C)c2ccccc21.[O-][Cl+3]([O-])([O-])[O-],-75.7
24,Cc1ccc(S(=O)(=O)NC(C)(C)CN2CCNCC2)cc1,-9.34

row,Structure (SMILES),"hERG current change (%, negative = inhibition) at 10uM [%]"
1,O=C(COC(=O)c1cc([N+](=O)[O-])ccc1N1CCOCC1)c1ccccc1,-20.1
2,CCN(CC(=O)NCc1ccc(Cl)cc1)C(=O)CCc1ccccc1O,-54.1
3,COc1cc(CN2CCCC(N3CCN(c4ccc(F)cc4)CC3)C2)ccc1F (stereo not shown),-64.4
4,O=C(Nc1ccccc1C(=O)NCCCN1CCOCC1)c1cccc([N+](=O)[O-])c1,-52.7
5,Cc1ccc(NC(=O)/C(=C/c2ccncc2)NC(=O)c2ccccc2)cc1,-9.82
6,O=C(Cc1cccs1)N1CCCC(c2nc3c(nnn3Cc3cccc(Cl)c3)c(=O)[nH]2)C1 (stereo not shown),-55.6
7,Nc1nnc(SCC(=O)Nc2ccc(F)c(Cl)c2)n1-c1ccccc1,-70.7
8,CN(CCCN1CCOCC1)C(=O)c1cc(COc2cccc(C(F)(F)F)c2)on1,-40.5
9,C=CCN1C(=O)NC(=O)C(CCc2ccncc2)(CCc2ccncc2)C1=O,-41.8
10,COc1cccc(NC(=O)CSc2nc3ccccc3n2C)c1,-16.5
11,Cc1cc(C)c(NC(=O)CSc2nnc(-c3ccco3)n2N)c(C)c1,-14.9
12,O=C(NC(=S)NC1CCCCCCCCCCC1)c1cccnc1,-4.46
13,COc1ccc(-c2[nH]ncc2CN2CCC(OCc3ccccc3)CC2)c(F)c1,-80.7
14,CCOc1ccccc1CN1CCN(C2CCC2)CC1CCO (stereo not shown),27.4
15,Cc1ccc(C(=O)N2CCCC(c3nc4c(nnn4Cc4ccccc4)c(=O)[nH]3)C2)cc1 (stereo not shown),-62.4
16,CCOC(=O)c1[nH]c(C)c(C(=O)OCC(=O)N(C)C2CCS(=O)(=O)C2)c1C (stereo not shown),29
17,CCOc1ccc(NC(=O)C2CC(=O)OC2c2ccccc2)cc1 (stereo not shown),6.5
18,Cc1ccc(C)c(OCc2cc(C(=O)N3CCN(C(=O)c4ccco4)CC3)no2)c1,-10.7
19,O=C(NCCOc1ccc(Cl)cc1)c1cccc(S(=O)(=O)N2CCCC2)c1,-51.8
20,CC1CCN(C(=O)CSc2ccc(-c3ccccc3)nn2)CC1,-11.8
21,COc1ccc(O)c(CN2CCCC(N3CCN(c4ccccc4OC)CC3)C2)c1 (stereo not shown),-11
22,CSCCC(NS(=O)(=O)/C=C/c1ccccc1)C(=O)NCCc1ccc(S(N)(=O)=O)cc1 (stereo not shown),7.59

# — PMC4336329 (PLoS ONE, 2015)
